In PubChem BioAssay (NCATS):
Records with an inconclusive call do not appear. Unmarked numbers belong to inactive results. Activity calls are given as the source filed them. Calls come from the whole dose curve; as a rule, active = well fitted inhibition curve with a large enough effect; inconclusive = small, poorly fitted or top-dose-only effect; inactive = flat fitted curve, though single readings scatter.

Target: Tyrosine-protein phosphatase non-receptor type substrate 1 (Homo sapiens) + Leukocyte surface antigen CD47 (Homo sapiens) (UniProt P78324+Q08722)
Experiment: CD47-SIRPalpha protein protein interaction - Alpha assay qHTS validation (AID 1347059);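 note: bead proximity luminescence from CD47 binding SIRPalpha after compound preincubation with SIRPalpha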
Settings: AlphaScreen CD47-His/biotin-SIRPalpha binding, LOPAC; series mostly up to 38.3 µM; activity change, negative = inhibition: at the top concentration
Description: SIRPalpha is a myeloid cell expressed immunomodulatory receptor that binds the tumor expressed immune checkpoint CD47. Therapeutic disruption of this interaction leads to immune-mediated tumor rejection. This assay was used to quantitate CD47-SIRPalpha binding biochemically and evaluate chemical libraries for novel CD47-SIRPalpha inhibitors. To recapitulate the biological interaction of CD47 and SIRPalpha, we designed expression constructs to produce their recombinant, soluble, extracellular interaction domains. CD47 was produced with an N-terminal 6His tag. SIRPalpha was produced with an N-terminal Avi-Tag for site-specific biotin incorporation. The CD47-SIRPalpha interaction was measured by AlphaScreen using affinity tag linked reagents (Ni-NTA acceptor bead and streptavidin donor bead). SIRPalpha without biotin incorporation was used as a positive control inhibitor.
PROTOCOL TABLE (as described by Miller, T. et al. 2019)
SEQUENCE No. (e.g., 1, 2, 3, etc.); […] (e.g., Cells, Incubation, Reagent, etc.); VALUE and DESCRIPTION.
1a. Reagent. 2 uL SIRPalpha-biotin (25 nM) added to respective wells in Assay buffer; white/solid bottom high base, med bind 1536-well plates (Greiner 789075)
1b. Reagent. 2 uL Assay buffer negative control for background fluorescence
2. Reagent. 23 nL library compounds (7-pt, 1:4 intraplate titration series) or DMSO control transferred by Pin Tool
3. Centrifuge. Centrifuge plate for 30 s at 1000 RPM
4. Incubation.#Incubate reagents at room temperature for 30 min, protected from light
5. Reagent. 2 uL CD47-His (12.5 nM) in Assay buffer
6. Centrifuge. Centrifuge plate for 30 s at 1000 RPM
7. Incubation.#Incubate reagents at room temperature for 30 min, protected from light
8. Reagent. 1 uL Ni-NTA beads (10 ug/mL) added to respective wells
9. Reagent. 1 uL SAV beads (10 ug/mL) added to respective wells
10. Centrifuge. Centrifuge plate for 30 s at 1000 RPM
11. Incubation. Incubate reagents at room temperature for 30 min, protected from light
12. Detector. Measure AlphaScree n on EnVision (1536A1 aperture)
Where possible, perform Donor bead dilution and addition away from direct sunlight or with bright overhead lights turned off (<100 lux, similar to hallway lighting). Lighting should still be bright enough to allow accurate pipetting.
1. Assay buffer composition.#Phosphate buffered saline (PBS; 10 mM Phosphate, 137 mM NaCl, and 2.7 mM KCl; pH 7.4), 0.05% IGEPAL CA-630
2. 23nL of […] library compounds (7 plates) or DMSO vehicle control transferred to 9 Greiner white/solid bottom high base, TC plates in 7 interplate 1:5 titrations (see Yasgar, A. et al. 2008) with Pintool. Two of the 9 plates are DMSO-only in compound field at beginning and end of compound library-treated plates.
12. Aperture = 1536 plate HTS AlphaScreen; plate-detector distance = 0; Total measurement time = 240; Ex. time = 80 ms (33%); Afterglow CT1 corr. factor = 0; Glow CT2 corr. factor = 0; Bleach CT3 corr. factor = 0; Ref. signal= 417733; Ref. AD gain = 2
% is set by controls: 0 for no effect and ±100 for the full control effect.

Sequence of Tyrosine-protein phosphatase non-receptor type substrate 1 (Homo sapiens) + Leukocyte surface antigen CD47 (Homo sapiens) (P78324 whole entry, looked up): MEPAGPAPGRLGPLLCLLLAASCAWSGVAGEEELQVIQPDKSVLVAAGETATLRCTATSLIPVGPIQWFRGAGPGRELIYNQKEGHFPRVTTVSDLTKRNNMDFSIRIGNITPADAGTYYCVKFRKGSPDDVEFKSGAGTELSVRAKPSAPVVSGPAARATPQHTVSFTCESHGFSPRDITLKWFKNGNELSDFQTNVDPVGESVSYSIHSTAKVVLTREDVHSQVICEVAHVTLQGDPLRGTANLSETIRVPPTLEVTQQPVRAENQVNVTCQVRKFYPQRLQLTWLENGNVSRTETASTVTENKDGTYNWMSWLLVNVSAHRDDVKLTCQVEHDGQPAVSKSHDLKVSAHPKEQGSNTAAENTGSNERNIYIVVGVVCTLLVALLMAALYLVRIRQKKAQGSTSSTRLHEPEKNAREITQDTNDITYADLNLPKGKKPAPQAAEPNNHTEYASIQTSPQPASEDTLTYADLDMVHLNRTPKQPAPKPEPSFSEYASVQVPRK
Sequence of Tyrosine-protein phosphatase non-receptor type substrate 1 (Homo sapiens) + Leukocyte surface antigen CD47 (Homo sapiens) (Q08722 whole entry, looked up): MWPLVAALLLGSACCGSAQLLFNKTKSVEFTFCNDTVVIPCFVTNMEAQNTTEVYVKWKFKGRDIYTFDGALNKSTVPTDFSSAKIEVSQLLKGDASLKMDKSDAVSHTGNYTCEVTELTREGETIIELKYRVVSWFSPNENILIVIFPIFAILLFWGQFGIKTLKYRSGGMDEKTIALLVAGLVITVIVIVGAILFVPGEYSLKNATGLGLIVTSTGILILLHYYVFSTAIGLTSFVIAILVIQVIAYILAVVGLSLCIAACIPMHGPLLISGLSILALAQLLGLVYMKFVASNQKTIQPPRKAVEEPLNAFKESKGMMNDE

Going from `O=P(O)(O)C(Cl)(Cl)P(=O)(O)O` to `N[C@H](CCCP(=O)(O)O)C(=O)O`, the “activity change, negative = inhibition” value rises from -3.91% to 2.12%.

First: COC(=O)C1=C(C)NC(C)=C(C(=O)OC)C1c1cccc(NC(=O)NCCCN2CCC(c3cccc(OC)c3)CC2)c1
Second: CCOC(=O)C1=C(C)NC(C)=C(C(=O)OCC)C1c1c(F)c(F)c(F)c(F)c1F
The “activity change, negative = inhibition” value of the first is lower: -8.29% for the first, 71% for the second.

Going from `CC[C@H]1OC(=O)[C@H](C)[C@@H](O[C@H]2C[C@@](C)(OC)[C@@H](O)[C@H](C)O2)[C@H](C)[C@@H](O[C@@H]2O[C@H](C)C[C@H](NC)[C@H]2O)[C@](C)(O)C[C@@H](C)CN(C)[C@H](C)[C@@H](O)[C@]1(C)O` to `CN[C@H](CC(C)C)C(=O)N[C@H]1C(=O)N[C@@H](CC(N)=O)C(=O)N[C@H]2C(=O)N[C@H]3C(=O)N[C@H](C(=O)N[C@H](C(=O)O)c4cc(O)cc(O)c4-c4cc3ccc4O)[C@H](O)c3ccc(c(Cl)c3)Oc3cc2cc(c3O[C@@H]2O[C@H](CO)[C@@H](O)[C@H](O)[C@H]2O[C@H]2C[C@](C)(N)[C@H](O)[C@H](C)O2)Oc2ccc(cc2Cl)[C@H]1O`, the “activity change, negative = inhibition” value falls from 2.61% to -3.5%.

Compared with `S=C(S)OC1CC2CC1C1CCCC21` (stereo not given), `OC[C@H]1O[C@@H](n2cnc3c(NC4CCCC4)ncnc32)[C@H](O)[C@@H]1O` is lower in “activity change, negative = inhibition” value: 2.01% for the first, -1.27% for the second.

First: Nc1nc2c(ncn2[C@@H]2O[C@H](CO)[C@@H](O)[C@@H]2O)c(=O)[nH]1
Second: Nc1ccn([C@H]2O[C@H](CO)[C@@H](O)C2(F)F)c(=O)n1
The “activity change, negative = inhibition” value of the first is lower: -0.597% for the first, -0.364% for the second.

Going from `Cc1cc(NC(=O)Nc2ccc3c(ccn3C)c2)sn1` to `Cc1cc2c(cc1Cl)N(C(=O)Nc1ccc(Oc3cccnc3C)nc1)CC2`, the “activity change, negative = inhibition” value rises from -14.3% to -6.89%.

Going from `O=C(c1cc(O)c(O)c([N+](=O)[O-])c1)c1ccccc1F` to `O=C(O)c1cc([N+](=O)[O-])ccc1NCCCc1ccccc1`, the “activity change, negative = inhibition” value falls from 5.61% to -0.504%.

Going from `COC(=O)c1c(C)[nH]c(C)c1C(=O)c1ccccc1Cc1ccccc1` to `O=C1NC(O)=NC1(c1ccccc1)c1ccccc1`, the “activity change, negative = inhibition” value rises from -9.85% to 0%.

Compared with `O=C1/C(=C/c2ccsc2)CC/C1=C\c1cccs1`, `O=C1NC(=O)/C(=C/c2ccc3nccnc3c2)S1` is higher in “activity change, negative = inhibition” value: -24.2% for the first, 3.36% for the second.

Compared with `NS(=O)(=O)C#Cc1ccccc1`, `O=C(O)CNC(=O)C(CS)Cc1ccccc1` (stereo not given) is higher in “activity change, negative = inhibition” value: 0.771% for the first, 0.962% for the second.

Going from `O=C(NOCC1CC1)c1cc(Br)c(F)c(F)c1Nc1ccc(I)cc1Cl` to `O=C(Nc1ccncc1)c1cc([N+](=O)[O-])ccc1Cl`, the “activity change, negative = inhibition” value rises from -4.24% to -1.8%.

Compared with `N#C/C(=C\c1ccc(-c2cc(Cl)ccc2Cl)o1)C(=O)Nc1cccc2ncccc12`, `Cn1cc(C2=C(c3ccc(Cl)cc3Cl)C(=O)NC2=O)c2ccccc21` is higher in “activity change, negative = inhibition” value: -10.5% for the first, 4.18% for the second.

First: O=[N+]([O-])c1ccc(CNc2nc(NCc3cccc(C(F)(F)F)c3)nc3nc[nH]c23)cc1
Second: NS(=O)(=O)c1ccc(-n2nc(C(F)(F)F)cc2-c2ccc(Cl)cc2)cc1
The “activity change, negative = inhibition” value of the first is lower: -18.8% for the first, 1.65% for the second.

Compared with `CN1CC(=O)N/C1=N/C(=O)Nc1cccc(Cl)c1`, `O=C(O)CC[C@@H](C(=O)O)N1C(=O)c2ccccc2C1=O` is lower in “activity change, negative = inhibition” value: -3.29% for the first, -6.57% for the second.

First: COCCOc1cc2nc[nH]c(=O)c2cc1OCCOC
Second: CCN1/C(=C/C(C)=O)Sc2ccc(OC)cc21
The “activity change, negative = inhibition” value of the first is lower: 0.0254% for the first, 2.11% for the second.

Going from `NCCCCCCCCCCN` to `CN(C)C(N)=NCCC[C@H](N)C(=O)O`, the “activity change, negative = inhibition” value falls from 9.88% to -0.267%.

Going from `O=c1cc(-c2ccccc2)oc2c(O)c(O)ccc12` to `Nc1nc2ccc(Cl)cc2n2c(-c3ccccc3)nnc12`, the “activity change, negative = inhibition” value falls from -14.1% to -16.6%.

First: CC(C)(C)c1ccc(S(=O)(=O)/C=C/C#N)cc1
Second: O=C(/C=C/c1ccc(O)cc1)c1ccc(O)cc1O
The “activity change, negative = inhibition” value of the first is higher: 1.64% for the first, -13.3% for the second.

First: Nc1ncnc2c1ncn2[C@@H]1O[C@H](COP(=O)(O)OP(=O)(O)OP(=O)(O)OP(=O)(O)OC[C@@H]2O[C@H](n3cnc4c(N)ncnc43)[C@@H](O)[C@H]2O)[C@@H](O)[C@H]1O
Second: CN1CCc2cccc3c2C1Cc1ccc(O)c(O)c1-3 (stereo not given)
The “activity change, negative = inhibition” value of the first is higher: -0.182% for the first, -16.1% for the second.

With `Fc1cccc(/C=N/N=C/c2cccc(F)c2)c1` the “activity change, negative = inhibition” value was 1.77%.

With `CCC1C(=O)OCC1Cc1cncn1C` (stereo not given) the Potency was “inactive”.
